Compounds without any hit were thinned out: in the full panel of roughly 83,000, 20% have a hit.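 Method: cells in 96-well plates; compound added at one concentration; 48 h incubation; percent growth measured; values under 10 scored active.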 Calls of active or inactive are those of the source.
The compounds below were run on NCI-H522 lung (assay: NCI-60 one-dose screen, 48 h (100 = growth as untreated, 0 = no growth, -100 = all killed)). Settings: 10 µM.
In the case of `COc1cc(NC(=O)CSc2nc3ccc(Cl)cc3c(=O)n2-c2ccc(F)cc2)cc(OC)c1OC`, the growth is reported as 79.5% (inactive). For `Cc1ccc(C(=O)Nc2ccc(CN3CCN(C)CC3)c(C(F)(F)F)c2)cc1C#Cc1cnc(N)c2ccc(F)cc12`, the growth was -75.1% (active). In the case of `FC(F)(F)c1cccc(-c2[nH]ncc2-c2nnnn2-c2ccccc2)c1`, the growth is reported as 23% (inactive). `COc1cc(CCNc2cnc3cc(N)cc(N)c3n2)cc(OC)c1` was tested, and the growth was 98.2% (inactive). For `CCOC(=O)CNS(=O)(=O)CC(=O)c1ccccc1`, the growth was 89.8% (inactive). In the case of `O=C(Nc1ccc(Cl)cn1)C1(c2ccccc2)CCCCC1`, the growth is reported as 140% (inactive). For `Brc1c(-c2ccncc2)nc2n1CCS2`, the growth was 76.5% (inactive). With `O=C(Nc1cccc(Cn2c(=O)[nH]c3ccc(Oc4ncccn4)cc3c2=O)c1)c1ccc(Cl)cc1` the growth was 50.5% (inactive). With `CC(=O)c1cc(Nc2cc(C)nc(N)n2)cc(C(C)=O)c1` the growth was 99.8% (inactive). `O=C(Nc1cccc(Cn2c(=O)[nH]c3ccc(Oc4ncccn4)cc3c2=O)c1)c1cc(Cl)cc(Cl)c1` was tested, and the growth was 49.3% (inactive). In the case of `C=C1CCC2C3(C)COC(c4ccccc4)OC3CCC2(C)C1C/C=C1/C(=O)OCC1O` (stereo not drawn), the growth is reported as 55.4% (inactive). `CC(C)(C)OC(=O)N1C/C(=C\c2ccccc2)C(=O)/C(=C/c2ccccc2)C1` was tested, and the growth was 72% (inactive). With `Nc1cc(N)c2nc(-c3ccccc3)c(NCCc3ccc(Cl)c(Cl)c3)nc2c1` the growth was -72.1% (active). With `O=C(Nn1cnc2ccccc21)N1CCCC1` the growth was 104% (inactive). In the case of `O=C(Nc1cccc(Cn2c(=O)[nH]c3ccc(Oc4ncccn4)cc3c2=O)c1)c1cccc(F)c1`, the growth is reported as 60.9% (inactive). In the case of `O=C1NCCN1/N=C/c1c(Cl)nc2n1CCS2`, the growth is reported as 34.3% (inactive). With `CC(=O)N1N=C(c2ccc(Cl)cc2)CC1c1cn(-c2ccccc2)nc1-c1ccc([N+](=O)[O-])cc1` (stereo not drawn) the growth was 103% (inactive). In the case of `CCCCCC(=C/c1ccccc1)/C=N/N=C(N)N`, the growth is reported as -65.3% (active). For `COc1cc2oc(-c3ccc(NC(=O)c4ccccc4)cc3)cc(=O)c2c(OC)c1OC`, the growth was 70.2% (inactive). `N#Cc1c(N)nc(Nc2nc3ccccc3[nH]2)nc1-c1ccc(Cl)cc1` was tested, and the growth was 90.4% (inactive). `COc1cc(N)c2nccc(C)c2c1OC` was tested, and the growth was 133% (inactive). In the case of `Cc1ccc(C(=O)NN)cc1`, the growth is reported as 102% (inactive). `COc1cc(OC)c2c(=O)cc(-c3ccccc3)oc2c1` was tested, and the growth was 82.8% (inactive). For `C/C=C(/C)C(=O)OC1C=C(CO)C(=O)C(OC(=O)/C(C)=C\C)C1C(C)C` (stereo not drawn), the growth was -52.8% (active). For `Cc1nn(-c2ccccc2)c(N)c1N=C1NC(=O)/C(=C/c2ccc(Cl)cc2)S1`, the growth was 87.1% (inactive). With `COCC(=O)NNc1[nH]c(-c2ccc(OC)cc2)cc1C#N` the growth was 104% (inactive). `Cc1ncc(C(=O)Nc2ccc(CN3CCN(C)CC3)c(C(F)(F)F)c2)cc1C#Cc1cnc(NC2CC2)c2ncccc12` was tested, and the growth was -76.4% (active). For `CCCOC(=O)c1c(C)n(C)c2scc[n+]12`, the growth was 79.2% (inactive). For `Cc1ccc2c(O)c(O)cc(NC(C)CCCN)c2n1` (stereo not drawn), the growth was 22.3% (inactive). For `Cc1ccc2c(c1)C(=O)CCS2`, the growth was 95.2% (inactive). In the case of `O=C(O)/C(Br)=C/c1c[nH]c2ccc(Br)cc12`, the growth is reported as 110% (inactive). With `COc1ccc(-n2nnnc2-c2cn[nH]c2C(F)(F)F)cc1` the growth was 79.3% (inactive). With `COc1ccc(C2C3(C#N)C(N)=NC(=C(C#N)C#N)C23C#N)cc1OC` (stereo not drawn) the growth was 107% (inactive). In the case of `CCOC(=O)c1cc(-c2ccc(OC)cc2)[nH]c1NNC(=O)CCOC`, the growth is reported as 98% (inactive). For `O=C(NCCCl)Nc1nccnc1OCc1ccc(F)cc1`, the growth was 77.6% (inactive). In the case of `CC1=C(C)C(=O)C(C(C)C2=C(C)C(=O)C(C)=C(C)C2=O)=C(C)C1=O`, the growth is reported as 91.2% (inactive). With `COc1cc(NC(C)CCCN)c2nccc(C)c2c1OC` (stereo not drawn) the growth was 31.6% (inactive). For `COc1cc2c(c(OC)c1OC)C(=O)CC(c1cccc(C(=O)Nc3cccc(Br)c3)c1)O2` (stereo not drawn), the growth was 51.7% (inactive).

— PubChem BioAssay (NCI)
